Data as given in PubChem BioAssay (NCATS).
“And” between values parts separate entries of the source, which are not always exact repeats. Equal entries are not always repeated. Results filed as inconclusive are left out. A number with no mark means an inactive call. The source made the active and inactive calls. Unless noted, calls come from the whole dose curve; as a rule, active = well fitted curve in the direction sought with a large enough effect; inconclusive = small, poorly fitted or top-dose-only effect, or another doubt; inactive = no such curve, though single readings can be large; an effect the other way counts as inactive or inconclusive.

How the values were obtained:
[1] = qHTS assay for measurement of the activity of small molecule inhibitors on Zika virus induced Caspase-3 activity in human iPSC derived neural progenitor cells (hNPCs) (AID 1224857); note: % of control where 0% means no effect; nearly all actives have a fitted effect of over 65% in size
Procedure, shortened: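 Cells were plated at 350 per well and grown 16 to 20 hours. Compound pretreatment lasted one hour, after which ZIKV (2 FFU/cell) was added for 6 hours. Percent inhibition was normalized between uninfected and infected controls.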

[2] = qHTS assay for small molecule agonists of the antioxidant response element (ARE) signaling pathway measured by Nrf2-dependant transcriptional activity (AID 720636; active = well fitted curve in the direction sought with a large enough effect in the repeat runs; an effect the other way counts as inactive or inconclusive;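 note: HepG2 cells with an ARE-driven luciferase reporter; % of control where 0% means no effect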)
Procedure, shortened: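 Nrf2-dependent transcription is measured in ARE-luc HepG2 cells: compound is applied for 16 hr at 37 C after a 6 hr attachment period, and luciferase activity is quantified by luminescence using ONE-Glo.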

[3] = qHTS assay for small molecule antagonists of the retinoid-related orphan receptor gamma (ROR-gamma) signaling pathway - cell viability counter screen (AID 720652; active = well fitted curve in the direction sought with a large enough effect in the repeat runs; an effect the other way counts as inactive or inconclusive;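 note: CHO reporter cells with doxycycline-induced ROR-gamma expression; series mostly up to about 92 µM; compound exposure lasted 16 hr before ATP read; % is set by controls: 0 for no effect and ±100 for the full control effect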)
Procedure, shortened: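 Steps: seed CHO cells bearing TET-inducible ROR and ROR response element-luciferase; rest 5 hr at 37 C; add compound, then doxycycline; incubate 16 hr; add CellTiter-Glo and read luminescence as ATP-based viability.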

[4] = qHTS assay for small molecule agonists of the antioxidant response element (ARE) signaling pathway measured by Nrf2-dependant transcriptional activity - cell viability counter screen (AID 720653; active = well fitted curve in the direction sought with a large enough effect in the repeat runs; an effect the other way counts as inactive or inconclusive; note: % is set by controls: 0 for no effect and ±100 for the full control effect); conditions: ARE-bla HepG2 viability, CellTiter-Glo ATP luminescence, 16 h; active compounds read low
Procedure, shortened: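 ARE-bla HepG2 cells treated with compounds for 16 h at 37C; this counter screen measures viability as intracellular ATP by CellTiter-Glo luminescence after 30 min at room temperature.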

[5] = qHTS Assay for Identifying Gametocytocidal Compounds (AID 743244); note: potency is the fitted concentration of half-maximal effect;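 for max response: % is set by controls: 0 for no effect and ±100 for the full control effect; actives lower the fluorescent signal which means gametocytes are killed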; conditions: P. falciparum 3D7 stage III-V gametocytes, alamarBlue, 72 h; max response: active compounds read low
Procedure, shortened: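 3D7 gametocytes, stages III–V, 20,000/well; cpd 72 h, 37 °C/5% CO2; + alamarBlue 24 h; fluor. Ex 525/Em 598.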

[6] = qHTS assay for cell viability of HEK293 cells (AID 743288); conditions: ATP luminescence (CellTiter-Glo), 18 h, active compounds read low; note: % is set by controls: 0 for no effect and ±100 for the full control effect; nearly all actives have a fitted effect of over 50% in size
Procedure, shortened: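 ATP luminescence (CellTiter-Glo) reports metabolically competent cell number after parental HEK293 cells, 2,000/well, were treated with DMSO-dissolved compounds for 18 h at 37 C; reagent incubation 30 min, room temperature.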

## CCC(CC)(CC(=O)Nc1cccc(/C=C/c2nc(C3CCC3)cs2)c1)C(=O)O
[1]
  Potency: inactive

## OC[C@H]1O[C@@H]2O[C@H]3[C@H](O)[C@@H](O)[C@@H](O[C@H]4[C@H](O)[C@@H](O)[C@@H](O[C@H]5[C@H](O)[C@@H](O)[C@@H](O[C@H]6[C@H](O)[C@@H](O)[C@@H](O[C@H]7[C@H](O)[C@@H](O)[C@@H](O[C@H]8[C@H](O)[C@@H](O)[C@@H](O[C@H]1[C@H](O)[C@H]2O)O[C@@H]8CO)O[C@@H]7CO)O[C@@H]6CO)O[C@@H]5CO)O[C@@H]4CO)O[C@@H]3CO
[2]
  outcome: inactive
[3]
  outcome: inactive
[4]
  max response: -6.08%
[5]
  max response: 2.64%
[6]
  max response: -3.67%
[1]
  Potency: inactive

## NCc1ccccc1Sc1ccccc1CO
[1]
  Potency: inactive

## CN(Cc1ccc(C(C)(C)C)cc1)Cc1cccc2ccccc12
[1]
  Potency: inactive

## Cc1cc(NS(=O)(=O)c2ccc(N)cc2)nc(C)n1
[1]
  Potency: inactive

## CCO[C@@H]1O[C@H](C(COCc2ccccc2)OCc2ccccc2)[C@H](OCc2ccccc2)[C@H]1O (stereo not given in full)
[1]
  Potency: inactive

## COc1ccc(C(=O)c2ccccc2)c(O)c1
[3]
  outcome: inactive
[4]
  max response: 6% and -1.76%
[5]
  max response: -10.7%
[6]
  max response: -9.22% and -8.85%
[1]
  Potency: inactive

## COc1ccc(C(Cl)=C(c2ccc(OC)cc2)c2ccc(OC)cc2)cc1
[2]
  outcome: inactive
[4]
  max response: -11.1%
[5]
  max response: 5.06%
[6]
  max response: -29.7%
[1]
  Potency: inactive

## N#C/C(=C1\SCC(c2ccccc2Cl)S1)n1ccnc1 (stereo not given)
[5]
  max response: 17.4%
[1]
  Potency: inactive

## Oc1ccc(Cl)cc1Cc1cc(Cl)ccc1O
[3]
  outcome: inactive
[5]
  max response: 0.972%
[1]
  Potency: inactive

## Cc1c(-c2ccccc2)oc2c(C(=O)OCCN3CCCCC3)cccc2c1=O
[5]
  max response: 3.61%
[1]
  Potency: inactive

## CCCCOC(=O)CC(CC(=O)OCCCC)(OC(C)=O)C(=O)OCCCC
[2]
  outcome: inactive
[4]
  max response: -1.72%
[5]
  max response: 2.63%
[6]
  max response: -16.9%
[1]
  Potency: inactive

## C=C[C@H]1CN2CC[C@H]1C[C@@H]2[C@@H](O)c1ccnc2ccc(OC)cc12
[2]
  outcome: inactive
[3]
  outcome: inactive
[4]
  max response: 21.8%
[6]
  max response: -3.56%
[1]
  Potency: inactive

## CC(C)[C@@H]1CC[C@@H](C)CC1=O
[5]
  max response: -7.98%
[1]
  Potency: inactive

## O[C@@H](c1cc(C(F)(F)F)nc2c(C(F)(F)F)cccc12)[C@H]1CCCCN1
[5]
  Potency: 1.05 µM (active)
[1]
  Potency: inactive

## NCCNc1cccc2ccccc12
[2]
  outcome: inactive
[4]
  max response: -8.07% and -42.5%
[6]
  max response: -10.4% and -20.5%
[1]
  Potency: inactive

## CC1(C)OC[C@@H]2O[C@@]3(C(=O)O)OC(C)(C)O[C@H]3[C@@H]2O1
[2]
  outcome: inactive
[4]
  max response: -0.898%
[5]
  max response: -4.16%
[6]
  max response: -6.28%
[1]
  Potency: inactive

## C=C[C@@]1(C)CC(=O)[C@]2(O)[C@@]3(C)[C@@H](O)CCC(C)(C)[C@@H]3[C@H](O)[C@H](OC(C)=O)[C@@]2(C)O1
[4]
  max response: 4.11%
[5]
  max response: -8.6%
[6]
  max response: -8.77%
[1]
  Potency: inactive

## CC(C)(C)CC(C)(C)c1ccc(O)c(-n2nc3ccccc3n2)c1
[2]
  outcome: inactive
[4]
  max response: 4.4%
[5]
  max response: -5.06%
[6]
  max response: -13.9%
[1]
  Potency: inactive

## Oc1c(Cl)cc(Cl)c(Cl)c1Cc1c(O)c(Cl)cc(Cl)c1Cl
[2]
  outcome: inactive
[5]
  max response: 14.7%
[1]
  Potency: inactive

## CN(C)C(=O)Nc1ccc(Cl)c(Cl)c1
[4]
  max response: 12.2%
[5]
  max response: -3.3%
[6]
  max response: -11.4%
[1]
  Potency: inactive

## CC1(COc2ccc(CC3SC(=O)NC3=O)cc2)CCCCC1 (stereo not given)
[4]
  max response: -9.6%
[5]
  max response: 2.09%
[6]
  max response: -6.86%
[1]
  Potency: inactive

## OCc1ccccn1
[5]
  max response: -7.21%
[1]
  Potency: inactive

## CCCCCCCC/C=C\CCCCCCCCN
[2]
  outcome: inactive
[4]
  max response: 3.81%
[5]
  max response: -6.53%
[6]
  max response: -0.943%
[1]
  Potency: inactive

## Cc1ncc(CO)c(C=O)c1O
[5]
  max response: -3.85%
[1]
  Potency: inactive

## CCCCCCCCOc1ccc(C(=O)c2ccccc2)c(O)c1
[2]
  outcome: inactive
[4]
  max response: -12.5%
[5]
  max response: -5.25%
[6]
  max response: -9.08%
[1]
  Potency: inactive

## NS(=O)(=O)c1cc2c(cc1Cl)NC(CC1CCCC1)NS2(=O)=O (stereo not given)
[5]
  max response: 17.3%
[1]
  Potency: inactive

## CNCCc1ccccn1
[5]
  max response: -0.406%
[1]
  Potency: inactive

## CCCCCCCCCCCCCCCC(=O)O
[2]
  outcome: inactive
[4]
  max response: -12.5%
[6]
  max response: -2.84%
[1]
  Potency: inactive

## CCCCNC(=O)NS(=O)(=O)c1ccc(N)cc1
[5]
  max response: 19.8%
[1]
  Potency: inactive
